Z-score data for 36 compounds are collected here from PubChem BioAssay.

Structures are written as SMILES.

This test is described as follows: compound effects on hepatocellular carcinoma cell viability – HepG2, calcein-AM fluorescence, 48 h, basal, profiling panel (AID 1164). Further: test concentration not given here. The conditions noted are these: higher = more signal.
Consider `COC(=O)[C@@]1(Cc2ccc(OC)cc2)[C@H]2c3cc(C(=O)N(C)C)n(Cc4ccc(C)o4)c3C[C@H]2CN1C(=O)c1ccccc1`, for which the z-score was 0.81. Then `CCCCCN1CC=CC23O[C@@H]4/C=C\CCC(C)OC(=O)C4[C@H]2C(=O)N(C(CO)C(C)C)[C@@H]3C1=O` (stereo partly specified), with -0.272; and `CCOC(=O)C[C@H]1[C@H](OC(=O)c2ccccc2-c2ccccc2)[C@@H](NC(=O)c2ccc3ccccc3n2)c2cc(OCCCO)ccc2N1C(=O)Cc1ccc(OC)cc1`, with 0.266; and `O=C1OCCC/C=C\[C@H]2OC34C=CCN(c5ccc6ccccc6c5)C(=O)[C@H]3N(CCO)C(=O)[C@@H]4C12` (stereo partly specified), with -0.569.

Regarding `O=C1N(Cc2ccccc2)c2ccccc2C[C@]12N=C(c1ccc(OCCCO)cc1)O[C@@H]2c1ccccc1`, the z-score is -3.54. In the case of `O[C@@H](Cc1ccccc1)[C@@H](/C=C/C1CC1)N(CC#Cc1ccccc1)Cc1ccccc1Br`, the z-score is -0.258. With `O=C(C1N=C(c2ccc(OCCCO)cc2)N(c2ccccc2)O1)N1CCCCC1` (stereo unspecified), the z-score was 0.772. Regarding `CC(C)[Si]1(C(C)C)OCc2cc(-c3ccc(-c4ccc(Cl)c(Cl)c4)o3)nc(-c3ccccc3)c21`, the z-score is -0.738. For the compound `COc1ccc([Si](C)(C)[C@@H]2[C@@H](CCO)O[C@]3(C(=O)N(Cc4ccccc4)c4ccc(NC(=O)[C@H](C)O)cc43)[C@H]2C)cc1`, the z-score was -4.61. On to `COc1cc(NN2C(C(O)c3ccc(N(C)C)cc3)C=CC3C(=O)N(c4ccccc4)C(=O)C32)cc(OC)c1OC` (stereo unspecified), for which the z-score is 0.181.

On to `Cn1cccc1C(O)C1C=CC2C(=O)N(c3ccccc3)C(=O)C2N1Nc1ccccc1` (stereo unspecified), for which the z-score is 0.316.

Turning to `CCOC(=O)C=Cc1cccc(C)c1O`, the z-score is -0.833. Regarding `COC(=O)C1=CC(CCCO)=CC(c2cccs2)N(Cc2cccc(OC(F)(F)F)c2)C=C1C(=O)OC` (stereo unspecified), the z-score was 0.896.

Consider `[N-]=[N+]=Nc1ccccc1[C@@H]1OC(c2ccc(OCCCO)cc2)=N[C@]1(Cc1ccccc1)C(=O)N1CCCCC1`, for which the z-score is -0.822. Regarding `C=CCNC(=O)[C@@H]1[C@H]2C(=O)O[C@H](c3ccccc3)[C@H](c3ccccc3)N2[C@H](c2ccc(O)cc2)[C@@]12C(=O)N(C(=O)OCCOC)c1ccc(C#CC3=CCCCC3)cc12`, the z-score is 0.423. As to `CCOC(=O)C[C@H]1[C@H](OC(=O)c2cc3ccccc3oc2=O)[C@@H](NC(=O)CC(C)C)c2cc(OCCCO)ccc2N1C(=O)c1ccc2ccccc2n1`, the z-score is 0.311. As for `NCCCCCNC(=O)[C@@H]1C[C@@H]2C(=O)N[C@@H](CCCCN)C(=O)N2[C@@H]1c1ccc(O)cc1`, the z-score is 0.131. Take `CC(C)C(CO)N1C(=O)[C@@H]2C3C(=O)OCCC/C=C\[C@H]3OC23C=CCN(Cn2nnc4ccccc42)C(=O)[C@@H]13` (stereo partly specified): the z-score was 0.0343.

`[N-]=[N+]=NCc1ccccc1C[C@@]1(C(N)=O)N=C(c2ccc(OCCCO)cc2)O[C@@H]1c1ccccc1`: the z-score is -1.94. With `CCOC(=O)C[C@H]1[C@H](OC(=O)c2ccc(C(=O)c3ccccc3)cc2)[C@@H](NC(=O)CC(C)C)c2cc(OCCCO)ccc2N1C(=O)c1ccccc1`, the z-score was -0.0606. For `CC(C)[Si](C#C[Si](C(C)C)(C(C)C)C(C)C)(O[C@H](c1ccccc1)c1cn(Cc2ccccc2)nn1)C(C)C`, the z-score was 0.732. Consider `COC(=O)C/C=C/C[C@]1(O)C(=O)N(C)c2ccccc21`, for which the z-score is 1.39. As to `CN1C(=O)C2C=CC(C(O)c3cccn3C)N(Nc3ccc([N+](=O)[O-])cc3[N+](=O)[O-])C2C1=O` (stereo unspecified), the z-score was -0.678.

As to `C=CCN1Cc2ccccc2[C@@H]2OC(c3ccc(OCCCO)cc3)=N[C@]2(CC=C)C1=O`, the z-score is 0.274. Regarding `CCCC=C(CCC)[C@@H](NP(=O)(c1ccccc1)c1ccccc1)c1ccc(-c2ccccc2)cc1`, the z-score was -1.47.

Turning to `C=C(COC)C(=O)CC[C@@H](OC(C)=O)c1cccc(OCCO)c1`, the z-score was -0.4.

As for `CCOC(=O)C1=CC[C@@H](c2ccccc2F)N(S(=O)(=O)c2ccc(C)cc2)[C@H]1c1ccccc1`, the z-score was -0.244. Regarding `O=C1O[C@H](c2ccccc2)[C@H](c2ccccc2)N2[C@H]1[C@@H](C(=O)O)[C@]1(C(=O)Nc3ccc(C#CCCO)cc31)[C@H]2c1ccccc1OCCO`, the z-score is -0.187. For `COc1cc2c(cc1O)C(C1CC1)N(C)CC2` (stereo unspecified), the z-score is 0.575.

Turning to `COC(=O)[C@@]1(Cc2ccc(OC)cc2)[C@H]2c3cc(C(=O)N4CCCC4)n(CCO)c3C[C@H]2CN1C(=O)c1ccccc1`, the z-score was 0.519.

With `[N-]=[N+]=Nc1ccccc1C[C@]1(C(=O)N2CCOCC2)COC(c2ccc(OCCCO)cc2)=N1`, the z-score was -0.603. Take `O=C1C2C=CC(C(O)c3ccco3)N(Nc3ccccc3F)C2C(=O)N1c1ccccc1` (stereo unspecified): the z-score was -0.0718. In the case of `CCCCCN1CC=CC23O[C@@H]4/C=C\CCCOC(=O)C4[C@H]2C(=O)N(C(C)CO)[C@@H]3C1=O` (stereo partly specified), the z-score is -0.0728. For the compound `COC(=O)c1c(CC[C@@H](CO)NC(=O)N2CCC[C@H]2Cn2cc(C3(O)CCCCC3)nn2)oc(C(C)=O)c1C(=O)OC`, the z-score is -0.513. For the compound `CCCCNC(=O)c1ccc(C#CC(C)(C)C)c(OC(C)=O)c1`, the z-score was -0.835. Then `COc1ccccc1CN1C(=O)c2ccccc2[C@](Cc2ccccc2I)(C(=O)O)[C@@H]1c1ccc(CO)cc1`, with 0.235.
